According to PubChem BioAssay AID1159580 (chemical genetic matrix, 2015):
Several values for one entry are separate records, joined by “and”; a condition that tells them apart may be missing. Equal entries are not always repeated. Among all 5,500 compounds or so, about 2,000 (36%) were called active. Not shown: some 18% with an inconclusive outcome. Rule as the data show it: active = normalized growth mostly below about 0.91 (no sharp cut-off); inconclusive = no clear call, values can overlap the other calls; inactive = mostly above about 0.92. The list shows a part of the results.

Experiment: chemical genetic growth profiling, strain panel (AID 1159580);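 also: tested at 20 µM; growth read once vehicle control cultures reached saturation at 30 °C; 1 = growth at the plate median or of vehicle wells; lower values mean less growth of the strain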
Conditions: S. cerevisiae deletion strains, growth OD

Measured: normalized growth

COc1c2ccoc2cc2oc(=O)ccc12
inactive: locus YAL021C, strain ccr4, active compounds read low 0.957 | locus YAL026C, strain drs2, active compounds read low 0.936 | locus YAL030W, strain snc1, active compounds read low 0.993 | locus YBL061C, strain skt5, active compounds read low 0.971 | locus YBR021W, strain FUR4, active compounds read low 1.1 | locus YBR023C, strain chs3, active compounds read low 0.968 | locus YBR171W, strain sec66, active compounds read low 0.954 | locus YBR229C, strain ROT2, active compounds read low 0.967 | locus YBR279W, strain paf1, active compounds read low 0.974 | locus YCL011C, strain gbp2, active compounds read low 0.942 | locus YCL016C, strain dcc1, active compounds read low 0.959 | locus YCL061C, strain MRC1, active compounds read low 0.97 | locus YCL069W, strain vba3, active compounds read low 0.968 | locus YCR088W, strain abp1, active compounds read low 0.987 | locus YDL005C, strain med2, active compounds read low 0.996 | locus YDL040C, strain nat1, active compounds read low 0.992 | locus YDL185W, strain tfp1, active compounds read low 0.911 | locus YDR001C, strain nth1, active compounds read low 0.976 | locus YDR069C, strain doa4, active compounds read low 0.96 | locus YDR159W, strain sac3, active compounds read low 1.04 | locus YDR297W, strain sur2, active compounds read low 0.99 | locus YDR335W, strain msn5, active compounds read low 0.953 | locus YDR392W, strain spt3, active compounds read low 0.761 | locus YEL003W, strain gim4, active compounds read low 0.96 | locus YEL037C, strain rad23, active compounds read low 0.942 | locus YEL061C, strain CIN8 (second series), active compounds read low 0.958 | locus YER015W, strain faa2, active compounds read low 0.981 | locus YER016W, strain bim1, active compounds read low 0.973 | locus YER111C, strain swi4, active compounds read low 0.975 | locus YFR010W, strain ubp6, active compounds read low 0.936 | locus YGL167C, strain pmr1, active compounds read low 0.981 | locus YGL173C, strain kem1, active compounds read low 0.96 | locus YGL227W, strain vid30, active compounds read low 0.976 | locus YGL240W, strain doc1, active compounds read low 0.896 | locus YGR229C, strain SMI1, active compounds read low 0.839 | locus YHR013C, strain ard1, active compounds read low 0.856 | locus YHR027C, strain rpn1, active compounds read low 0.983 | locus YIL073C, strain SPO22, active compounds read low 0.757 | locus YJL092W, strain hpr5, active compounds read low 0.976 | locus YJL095W, strain BCK1 (second series), active compounds read low 0.966 | locus YJL115W, strain asf1, active compounds read low 0.967 | locus YJL129C, strain trk1, active compounds read low 1.09 | locus YJL134W, strain LCB3, active compounds read low 0.957 | locus YJL154C, strain vps35, active compounds read low 0.977 | locus YJL164C, strain tpk1, active compounds read low 0.937 | locus YJL166W, strain qcr8, active compounds read low 0.91 | locus YJL168C, strain set2, active compounds read low 0.958 | locus YJL187C, strain SWE1, active compounds read low 1 | locus YJR066W, strain TOR1, active compounds read low 0.829 | locus YKL009W, strain mrt4, active compounds read low 0.914 | locus YKL068W, active compounds read low 0.973 | locus YKR026C, strain gcn3, active compounds read low 0.951 | locus YKR091W, strain srl3, active compounds read low 0.996 | locus YLL001W, strain dnm1, active compounds read low 0.977 | locus YLL026W, active compounds read low 0.98 | locus YLL041C, strain sdh2, active compounds read low 0.992 | locus YLR027C, strain aat2, active compounds read low 0.971 | locus YLR039C, strain RIC1, active compounds read low 0.906 | locus YLR102C, strain apc9, active compounds read low 0.929 | locus YLR113W, strain HOG1, active compounds read low 0.948 | locus YLR221C, strain rsa3, active compounds read low 0.941 | locus YLR258W, strain gsy2, active compounds read low 0.975 | locus YLR262C, strain YPT6 (second series), active compounds read low 1.09 | locus YLR320W, strain mms22, active compounds read low 0.887 | locus YLR342W, strain FKS1, active compounds read low 1.01 | locus YLR357W, strain rsc2, active compounds read low 1.13 | locus YLR370C, strain arc18, active compounds read low 0.969 | locus YLR384C, strain iki3, active compounds read low 0.956 | locus YMR058W, strain fet3, active compounds read low 0.953 | locus YMR125W, strain sto1, active compounds read low 1.03 | locus YMR129W, active compounds read low 0.977 | locus YMR205C, strain PFK2, active compounds read low 1.03 | locus YMR231W, strain pep5, active compounds read low 0.983 | locus YMR307W, strain GAS1, active compounds read low 0.974 | locus YNL071W, strain lat1, active compounds read low 0.972 | locus YNL183C, strain NPR1, active compounds read low 0.858 | locus YNL209W, strain ssb2, active compounds read low 0.976 | locus YNL322C, strain KRE1 (second series), active compounds read low 1.02 | locus YNR049C, strain mso1, active compounds read low 0.991 | locus YOL012C, strain htz1 0.31 | locus YOR070C, strain gyp1, active compounds read low 0.979 | locus YOR080W, strain dia2, active compounds read low 0.979 | locus YOR265W, strain rbl2, active compounds read low 0.989 | locus YOR290C, strain snf2, active compounds read low 0.877 | locus YOR316C, strain cot1, active compounds read low 0.975 | locus YPL078C, strain atp4, active compounds read low 0.893 | locus YPL240C, strain hsp82, active compounds read low 0.973 | locus YPL256C, strain CLN2, active compounds read low 0.907 | locus YPR119W, strain clb2, active compounds read low 0.964 | locus YPR141C, strain kar3, active compounds read low 0.997
active: locus YBR009C, strain hhf1, active compounds read low 0.886 | locus YBR231C, strain swc5, active compounds read low 0.872 | locus YCL029C, strain bik1, active compounds read low 0.647 | locus YDL035C, strain GPR1, active compounds read low 0.734 | locus YDL074C, strain BRE1, active compounds read low 0.544 | locus YDL101C, strain DUN1, active compounds read low 0.613 | locus YDL134C, strain PPH21, active compounds read low 0.703 | locus YDL192W, strain arf1, active compounds read low 0.674 | locus YDR101C, strain arx1, active compounds read low 0.741 | locus YDR137W, strain rgp1, active compounds read low 1.16 [resistant] | locus YDR162C, strain NBP2, active compounds read low 0.617 | locus YDR195W, strain ref2 1.38 [resistant] | locus YDR318W, strain mcm21, active compounds read low 0.699 | locus YDR388W, active compounds read low 0.814 | locus YDR502C, strain sam2, active compounds read low 0.791 | locus YER110C, active compounds read low 0.863 | locus YER155C, strain BEM2 (second series), active compounds read low 0.653 | locus YER155C, strain BEM2, active compounds read low 0.904 | locus YER167W, strain BCK2, active compounds read low 0.885 | locus YGL078C, strain dbp3, active compounds read low 0.91 | locus YGL086W, strain mad1, active compounds read low 0.719 | locus YGL248W, strain PDE1, active compounds read low 0.718 | locus YGL253W, strain hxk2, active compounds read low 0.903 | locus YGR078C, strain PAC10, active compounds read low 0.706 | locus YGR135W, strain pre9, active compounds read low 0.688 | locus YGR252W, strain gcn5, active compounds read low 0.554 | locus YHR030C, strain SLT2, active compounds read low 0.729 and 0.802 | locus YHR079C, strain IRE1 (second series), active compounds read low 0.854 | locus YHR079C, strain IRE1, active compounds read low 0.801 | locus YHR094C, strain hxt1, active compounds read low 0.922 | locus YHR129C, strain ARP1, active compounds read low 0.863 | locus YHR142W, strain chs7, active compounds read low 0.826 | locus YHR200W, strain rpn10, active compounds read low 0.636 | locus YIL066C, strain RNR3, active compounds read low 0.805 | locus YIL125W, strain kgd1, active compounds read low 0.869 | locus YIR030C, strain dcg1, active compounds read low 0.818 | locus YJL095W, strain BCK1, active compounds read low 0.337 and 0.817 | locus YJL187C, strain SWE1 (second series), active compounds read low 0.766 | locus YKL085W, strain MDH1 (second series), active compounds read low 0.915 | locus YKL085W, strain MDH1, active compounds read low 0.915 | locus YKL160W, strain elf1, active compounds read low 0.902 | locus YKL190W, strain CNB1, active compounds read low 0.898 | locus YKR001C, strain vps1, active compounds read low 0.44 | locus YLR058C, strain SHM2, active compounds read low 0.783 | locus YLR268W, strain sec22, active compounds read low 0.71 | locus YLR371W, strain rom2, active compounds read low 0.573 | locus YLR418C, strain cdc73, active compounds read low 0.494 | locus YML016C, strain PPZ1, active compounds read low 0.809 | locus YML032C, strain rad52, active compounds read low 0.411 | locus YML120C, strain ndi1, active compounds read low 0.901 | locus YML124C, strain tub3, active compounds read low 0.872 | locus YMR078C, strain ctf18, active compounds read low 0.878 | locus YMR223W, strain ubp8, active compounds read low 0.764 | locus YNL067W, strain RPL9B, active compounds read low 0.791 | locus YNL233W, strain BNI4, active compounds read low 0.74 | locus YNL248C, strain rpa49, active compounds read low 0.575 | locus YNL250W, strain rad50, active compounds read low 0.856 | locus YNL271C, strain bni1, active compounds read low 0.858 | locus YNL298W, strain CLA4, active compounds read low 0.77 | locus YNL307C, strain MCK1, active compounds read low 0.666 | locus YNR052C, strain pop2, active compounds read low 0.737 | locus YOL006C, strain TOP1, active compounds read low 0.419 | locus YOL147C, strain pex11, active compounds read low 0.757 | locus YOR001W, strain rrp6, active compounds read low 0.87 | locus YOR061W, strain CKA2, active compounds read low 0.872 | locus YOR069W, strain VPS5, active compounds read low 0.852 | locus YOR083W, strain WHI5, active compounds read low 0.799 | locus YOR106W, strain vam3, active compounds read low 0.854 | locus YOR136W, strain idh2, active compounds read low 0.888 | locus YOR144C, strain elg1, active compounds read low 0.852 | locus YOR184W, strain ser1, active compounds read low 0.46 | locus YOR231W, strain MKK1, active compounds read low 0.83 | locus YOR270C, strain vph1, active compounds read low 0.751 | locus YPL051W, strain arl3, active compounds read low 0.91 | locus YPL106C, strain sse1, active compounds read low 0.78 | locus YPR163C, strain tif3, active compounds read low 0.672 | locus YPR167C, strain met16, active compounds read low 0.775 | strain wtn01, active compounds read low 0.731
